According to PubChem BioAssay (EPA / NIEHS):
Calls of active or inactive are those of the source. The calls were made as follows: active = hit-call score of the fitted dose curve at least 0.9, where 1 is the maximum; inactive = score below 0.9.

Tests used:
[1] = molecular target: Paired box protein Pax-6 (Homo sapiens) (UniProt P26367); test: ATG_Pax6_CIS: Attagene CIS-FACTORIAL HepG2 Assay for human Paired Box 6 (PAX6) (AID 2282956); settings: HepG2 CIS-FACTORIAL PAX6 reporter transcription, RNA readout; actives raise or lower the signal
Summary of the method: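 Readout: reporter transcript fluorescence after RT-PCR and capillary electrophoresis. Cells: HepG2, transiently transfected with cis-regulated MRTUs. Exposure 24 h. Gain or loss of signal fitted bidirectionally relative to DMSO.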

[2] = ATG_PXRE_CIS: Attagene CIS-FACTORIAL HepG2 Assay for human Pregnane X Receptor Element (PXRE) (AID 2282957); settings: HepG2 Attagene CIS-FACTORIAL PXRE reporter, mRNA; actives raise or lower the signal
Summary of the method: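 Fluorescent capillary electrophoresis of amplified reporter cDNA gave the signal, collected 24 h after dosing HepG2 cells that held transfected cis-element reporter constructs.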

[3] = ATG_PPRE_CIS: Attagene CIS-FACTORIAL HepG2 Assay for human Peroxisome Proliferator-activated Response Element (PPRE) (AID 2282958); settings: HepG2 PPRE cis-element reporter, Attagene transcription factor profiling; actives raise or lower the signal
Summary of the method: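 PPRE activity in HepG2: transient cis-reporter transfection, 24 h compound incubation, reporter mRNA by RT-PCR and CE fluorescence; gain/loss fitted against DMSO.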

[4] = ATG_SREBP_CIS: Attagene CIS-FACTORIAL HepG2 Assay for human Sterol Regulatory Element Binding (SREBP) (AID 2282962); settings: HepG2 Attagene cis-factorial SREBP reporter, mRNA; actives raise or lower the signal
Summary of the method: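 Readout: fluorescent reporter-transcript peaks resolved by capillary electrophoresis after RT-PCR. Cells were human HepG2 carrying transfected cis-promoter reporter constructs, dosed for 24 h. Gain or loss of signal was fitted against DMSO controls.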

[5] = molecular target: Signal transducer and activator of transcription 3 (Homo sapiens) (UniProt P40763); test: ATG_STAT3_CIS: Attagene CIS-FACTORIAL HepG2 Assay for human Signal Transducer and Activator of Transcription 3 (STAT3) (AID 2282963); settings: HepG2, Attagene cis-factorial STAT3 reporter transcription; actives raise or lower the signal
Summary of the method: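 Readout: fluorescent reporter mRNA fragments resolved by capillary electrophoresis. Setup: HepG2 transfected with MRTUs reporting endogenous transcription-factor activity, dosed 24 h. Gain or loss of signal fitted bidirectionally against DMSO control.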

[6] = ATG_TA_CIS: Attagene CIS-FACTORIAL HepG2 Assay for human TA Basal Promoter (AID 2282964); settings: HepG2 Attagene CIS-factorial TA basal promoter reporter; actives raise or lower the signal
Summary of the method: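 Multiplexed mRNA reporter assay, HepG2, 24 h. Reporter cDNA amplified, 6-FAM primer-extended, HpaI-cut, CE-sized; DMSO = negative control and baseline.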

[7] = ATG_TCF_b_cat_CIS: Attagene CIS-FACTORIAL HepG2 Assay for human T-Cell-Factor with beta-catenin (TCF/b-cat) (AID 2282965); settings: HepG2 TCF/beta-catenin cis-reporter transcription, actives raise or lower the signal
Summary of the method: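 HepG2 cells transiently transfected with cis-promoter-driven multiplexed reporter units; reporter mRNA measured 24 h after dosing by RT-PCR, FAM labelling, HpaI digestion and capillary electrophoresis. Bidirectional fitting relative to DMSO baseline.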

[8] = ATG_RORE_CIS: Attagene CIS-FACTORIAL HepG2 Assay for human RAR-related Orphan Receptor Element (RORE) (AID 2282959); settings: HepG2 Attagene cis-factorial RORE reporter, mRNA; actives raise or lower the signal
Summary of the method: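 A 24-hour exposure of transfected HepG2 hepatoma cells precedes RNA isolation and reporter RT-PCR. Labeled products are digested with HpaI and resolved by capillary electrophoresis, with gain or loss of signal scored relative to DMSO.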

[9] = ATG_Sox_CIS: Attagene CIS-FACTORIAL HepG2 Assay for human SRY-box transcription factor (SOX) (AID 2282960); settings: HepG2 Attagene cis-factorial SOX reporter, mRNA; actives raise or lower the signal
Summary of the method: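 HepG2, cis reporter units, 24 h exposure. Reporter mRNA: RT-PCR → FAM labelling → HpaI → CE fluorescence. Bidirectional fit vs DMSO.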

[10] = molecular target: Transcription factor Sp1 (Homo sapiens) (UniProt P08047); test: ATG_Sp1_CIS: Attagene CIS-FACTORIAL HepG2 Assay for human Specificity Protein 1 (Sp1) (AID 2282961); settings: HepG2 Sp1 cis-reporter transcription, actives raise or lower the signal
Summary of the method: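 Liver-derived HepG2 cells, cis-element reporter library, 24 h treatment; RNA isolated, cDNA amplified with reporter-specific primers, FAM-labeled fragments sized on capillary analyzer. DMSO baseline, bidirectional curve fit.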

Transcription factor Sp1 (Homo sapiens), sequence (P08047 whole entry, looked up, the tested form may be a part): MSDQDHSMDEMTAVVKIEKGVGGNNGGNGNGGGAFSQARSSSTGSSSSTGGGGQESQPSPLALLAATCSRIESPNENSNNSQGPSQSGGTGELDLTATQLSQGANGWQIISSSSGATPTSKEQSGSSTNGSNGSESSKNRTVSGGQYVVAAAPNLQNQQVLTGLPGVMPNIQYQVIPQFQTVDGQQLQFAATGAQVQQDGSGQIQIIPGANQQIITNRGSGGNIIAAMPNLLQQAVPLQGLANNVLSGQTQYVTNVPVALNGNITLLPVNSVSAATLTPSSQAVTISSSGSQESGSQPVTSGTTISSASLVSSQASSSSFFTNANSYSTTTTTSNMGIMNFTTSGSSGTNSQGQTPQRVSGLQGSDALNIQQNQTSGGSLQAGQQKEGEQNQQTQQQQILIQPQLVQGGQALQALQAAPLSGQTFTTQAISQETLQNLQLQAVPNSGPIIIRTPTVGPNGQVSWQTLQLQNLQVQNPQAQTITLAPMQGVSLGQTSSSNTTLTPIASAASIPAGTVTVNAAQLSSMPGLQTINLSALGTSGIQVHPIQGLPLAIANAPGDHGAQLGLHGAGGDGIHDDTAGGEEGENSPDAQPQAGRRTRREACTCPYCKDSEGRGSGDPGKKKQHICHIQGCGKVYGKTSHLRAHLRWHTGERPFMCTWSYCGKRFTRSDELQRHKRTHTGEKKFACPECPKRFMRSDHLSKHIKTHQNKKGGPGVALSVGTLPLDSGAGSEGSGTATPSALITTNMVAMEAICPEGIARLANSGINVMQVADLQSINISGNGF
Signal transducer and activator of transcription 3 (Homo sapiens), sequence (P40763 whole entry, looked up, the tested form may be a part): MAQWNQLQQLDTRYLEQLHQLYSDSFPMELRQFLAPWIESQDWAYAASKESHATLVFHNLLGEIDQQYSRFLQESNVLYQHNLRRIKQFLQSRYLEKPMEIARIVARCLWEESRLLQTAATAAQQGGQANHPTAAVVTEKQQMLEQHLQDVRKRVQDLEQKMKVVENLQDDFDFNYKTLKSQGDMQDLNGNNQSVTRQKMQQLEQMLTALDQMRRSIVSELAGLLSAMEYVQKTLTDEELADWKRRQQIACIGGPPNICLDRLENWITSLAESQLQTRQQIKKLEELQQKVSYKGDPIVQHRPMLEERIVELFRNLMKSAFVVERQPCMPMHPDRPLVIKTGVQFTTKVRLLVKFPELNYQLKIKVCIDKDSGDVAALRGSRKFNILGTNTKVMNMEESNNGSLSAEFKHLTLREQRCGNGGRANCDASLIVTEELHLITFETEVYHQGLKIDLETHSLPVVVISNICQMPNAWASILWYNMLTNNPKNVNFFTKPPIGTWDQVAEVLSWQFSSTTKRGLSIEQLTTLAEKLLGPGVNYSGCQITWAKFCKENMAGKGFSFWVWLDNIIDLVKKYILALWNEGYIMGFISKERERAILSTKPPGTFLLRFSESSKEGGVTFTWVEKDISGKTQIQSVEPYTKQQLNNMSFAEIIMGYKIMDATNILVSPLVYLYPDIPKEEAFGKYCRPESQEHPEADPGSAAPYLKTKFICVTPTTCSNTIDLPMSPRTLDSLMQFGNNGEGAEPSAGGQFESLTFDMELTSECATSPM
Paired box protein Pax-6 (Homo sapiens), sequence (P26367 whole entry, looked up): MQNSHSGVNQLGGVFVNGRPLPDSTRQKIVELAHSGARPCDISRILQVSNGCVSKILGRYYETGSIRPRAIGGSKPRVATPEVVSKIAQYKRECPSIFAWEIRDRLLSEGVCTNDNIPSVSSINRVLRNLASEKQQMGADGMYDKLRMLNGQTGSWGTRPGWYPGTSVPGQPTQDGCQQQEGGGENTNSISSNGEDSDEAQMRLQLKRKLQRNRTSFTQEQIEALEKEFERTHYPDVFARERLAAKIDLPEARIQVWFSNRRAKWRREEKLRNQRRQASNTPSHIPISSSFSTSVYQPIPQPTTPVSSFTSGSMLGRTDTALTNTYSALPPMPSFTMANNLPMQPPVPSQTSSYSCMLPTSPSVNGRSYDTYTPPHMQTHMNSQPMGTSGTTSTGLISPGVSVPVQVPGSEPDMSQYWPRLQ

CC1(C)O[C@@H]2C[C@H]3[C@@H]4C[C@H](F)C5=CC(=O)C=C[C@]5(C)[C@@]4(F)[C@@H](O)C[C@]3(C)[C@]2(C(=O)CO)O1
outcome [1]: inactive
AC50 [2]: 6.12 µM (active)
outcome [3]: inactive
outcome [4]: inactive
outcome [5]: inactive
outcome [6]: inactive
outcome [7]: inactive

COc1ccc(C(Cl)=C(c2ccc(OC)cc2)c2ccc(OC)cc2)cc1
outcome [1]: inactive
AC50 [2]: 2.54 µM (active)
outcome [8]: inactive
outcome [9]: inactive
outcome [10]: inactive
outcome [4]: inactive
outcome [5]: inactive
outcome [6]: inactive
outcome [7]: inactive

C[Si](C)(C)O[Si](O)(O)O
outcome [1]: inactive
AC50 [2]: 26.9 µM (active)
outcome [8]: inactive
outcome [9]: inactive
outcome [10]: inactive
outcome [4]: inactive
outcome [5]: inactive
outcome [6]: inactive
outcome [7]: inactive

CC(C)(C)C(=O)C=Cc1ccc(Cl)cc1
AC50 [1]: 36.8 µM (active)
AC50 [2]: 5.18 µM (active)
outcome [8]: inactive
AC50 [9]: 25.1 µM (active)
AC50 [10]: 27.3 µM (active)
outcome [4]: inactive
AC50 [5]: 164 µM (active)
AC50 [6]: 78.2 µM (active)
AC50 [7]: 53.8 µM (active)

CC(C)(C)C1CCCCC1=O (stereo not drawn)
outcome [1]: inactive
AC50 [2]: 76.6 µM (active)
outcome [8]: inactive
outcome [9]: inactive
outcome [10]: inactive
outcome [4]: inactive
outcome [5]: inactive
outcome [7]: inactive

CCc1ccc2c(c1)C(=O)c1ccccc1C2=O
outcome [1]: inactive
AC50 [2]: 3.01 µM (active)
outcome [8]: inactive
outcome [9]: inactive
outcome [10]: inactive
outcome [4]: inactive
outcome [5]: inactive
outcome [6]: inactive
outcome [7]: inactive

C#CC1(O)CC[C@H]2[C@@H]3CCC4=CCCC[C@@H]4[C@H]3CC[C@@]21C (stereo partly drawn)
outcome [1]: inactive
AC50 [2]: 2.58 µM (active)
AC50 [8]: 41.7 µM (active)
outcome [9]: inactive
outcome [10]: inactive
AC50 [4]: 27.4 µM (active)
outcome [5]: inactive
AC50 [7]: 33.4 µM (active)

O=CN1CCCCC1
outcome [1]: inactive
outcome [2]: inactive
outcome [8]: inactive
outcome [9]: inactive
outcome [10]: inactive
outcome [4]: inactive
outcome [5]: inactive
outcome [6]: inactive
outcome [7]: inactive

COCCCOCCCOC
outcome [1]: inactive
outcome [2]: inactive
outcome [8]: inactive
outcome [9]: inactive
outcome [10]: inactive
outcome [5]: inactive
outcome [6]: inactive
outcome [7]: inactive

CNC(=S)N(C)C
outcome [1]: inactive
outcome [2]: inactive
outcome [8]: inactive
outcome [9]: inactive
outcome [10]: inactive
outcome [4]: inactive
outcome [5]: inactive
outcome [6]: inactive
outcome [7]: inactive

[Cl][In]([Cl])[Cl]
outcome [1]: inactive
outcome [2]: inactive
outcome [8]: inactive
outcome [9]: inactive
outcome [10]: inactive
outcome [4]: inactive
outcome [5]: inactive
outcome [6]: inactive
outcome [7]: inactive

CC1=Nc2ccc3ccccc3c2C1(C)C
outcome [1]: inactive
AC50 [2]: 1.78 µM (active)
outcome [8]: inactive
outcome [9]: inactive
outcome [10]: inactive
AC50 [4]: 100 µM (active)
outcome [5]: inactive
outcome [6]: inactive
outcome [7]: inactive

O=C1c2cccc(O)c2C(=O)c2c(O)cc(CO)cc21
outcome [1]: inactive
AC50 [2]: 8.72 µM (active)
outcome [8]: inactive
outcome [9]: inactive
outcome [10]: inactive
outcome [4]: inactive
outcome [5]: inactive
outcome [7]: inactive

CC(C)=CCC/C(C)=C\C#N
outcome [1]: inactive
AC50 [2]: 28.1 µM (active)
outcome [8]: inactive
outcome [9]: inactive
outcome [10]: inactive
outcome [4]: inactive
outcome [5]: inactive
outcome [6]: inactive
outcome [7]: inactive

C=CC(=O)OCCOC1C2CCC1C1CC=CC12 (stereo not drawn)
outcome [1]: inactive
outcome [2]: inactive
outcome [8]: inactive
outcome [9]: inactive
outcome [10]: inactive
outcome [4]: inactive
outcome [5]: inactive
outcome [6]: inactive
outcome [7]: inactive

C=CCOc1c(Br)cc(Br)cc1Br
outcome [1]: inactive
AC50 [2]: 12.7 µM (active)
outcome [8]: inactive
outcome [9]: inactive
outcome [10]: inactive
outcome [4]: inactive
outcome [5]: inactive
outcome [6]: inactive
outcome [7]: inactive

COc1c2ccoc2cc2oc(=O)ccc12
outcome [1]: inactive
AC50 [2]: 26.9 µM (active)
outcome [8]: inactive
outcome [9]: inactive
outcome [10]: inactive
outcome [4]: inactive
outcome [5]: inactive
outcome [6]: inactive
outcome [7]: inactive

CC(C)COC(=O)C=Cc1ccccc1
outcome [1]: inactive
AC50 [2]: 27.2 µM (active)
outcome [8]: inactive
outcome [9]: inactive
outcome [10]: inactive
outcome [5]: inactive
outcome [6]: inactive
outcome [7]: inactive

COc1ccc([C@@H]2CC(=O)c3c(O)cc(O[C@@H]4O[C@H](CO[C@@H]5O[C@@H](C)[C@H](O)[C@@H](O)[C@H]5O)[C@@H](O)[C@H](O)[C@H]4O)cc3O2)cc1OC
outcome [1]: inactive
outcome [2]: inactive
outcome [8]: inactive
outcome [9]: inactive
outcome [10]: inactive
outcome [4]: inactive
outcome [5]: inactive
outcome [7]: inactive

O=C1CCCC1
outcome [1]: inactive
AC50 [2]: 62.7 µM (active)
outcome [8]: inactive
outcome [9]: inactive
outcome [10]: inactive
outcome [4]: inactive
outcome [5]: inactive
outcome [7]: inactive

C=CC(=O)OCCC(=O)O
outcome [1]: inactive
outcome [2]: inactive
outcome [8]: inactive
outcome [9]: inactive
outcome [10]: inactive
outcome [4]: inactive
outcome [5]: inactive
outcome [7]: inactive

Cc1ccc(N/N=c2\c(=O)cc/c(=N/Nc3ccc(S(=O)(=O)O)cc3)c2=O)c(C)c1
outcome [1]: inactive
AC50 [2]: 42.6 µM (active)
outcome [8]: inactive
outcome [9]: inactive
outcome [10]: inactive
outcome [4]: inactive
outcome [5]: inactive
outcome [6]: inactive
outcome [7]: inactive

CCCCCCCC/C=C\CCCCCCCC(=O)O
outcome [1]: inactive
outcome [2]: inactive
outcome [8]: inactive
outcome [9]: inactive
outcome [10]: inactive
outcome [4]: inactive
outcome [5]: inactive
outcome [6]: inactive
outcome [7]: inactive

CCCCCC/C=C/C=O
outcome [1]: inactive
AC50 [2]: 37.8 µM (active)
outcome [8]: inactive
outcome [9]: inactive
outcome [10]: inactive
outcome [4]: inactive
outcome [5]: inactive
outcome [7]: inactive

Cc1cc(O)c(Cl)c(C)c1Cl
outcome [1]: inactive
AC50 [2]: 15.1 µM (active)
outcome [8]: inactive
outcome [9]: inactive
outcome [10]: inactive
outcome [4]: inactive
outcome [5]: inactive
outcome [6]: inactive
outcome [7]: inactive

O=C(O)c1cc(Cl)cc([N+](=O)[O-])c1Cl
outcome [1]: inactive
outcome [2]: inactive
outcome [8]: inactive
outcome [9]: inactive
outcome [10]: inactive
outcome [4]: inactive
outcome [5]: inactive
outcome [6]: inactive
outcome [7]: inactive
